# From PubChem BioAssay (Tox21)
# A number with no mark means an inactive call. Calls of active or inactive are those of the source. The call rests on the fitted dose curve; in most records, active means well fitted curve in the direction sought with a large enough effect in the repeat runs; inconclusive means weak or mixed curves; inactive means flat fitted curve, though single readings scatter.
# Assay: qHTS assay to test for compound auto fluorescence at 535 nm (green) in HepG2 cell free culture (AID 720686)
# Settings: Cell-free medium, green autofluorescence 485/535 nm; series mostly up to 91.3 µM; fluorescence, % of fluorescein control: at the top concentration
# From the text: U.S. Tox21 Program National Center for Advancing Translational Sciences [NCATS] NIH Chemical Genomics Center [NCGC] U.S. Environmental Protection Agency [EPA] National Institutes of Environmental Health Sciences [NIEHS] National Toxicology Program [NTP] U.S. Food and Drug Administration [FDA] Tox21 Assay Overview: Compound auto fluorescence often interferes with screening of the compound library against various biological targets and signaling pathways. Some of these compounds may have fluorophoric properties. Such properties may interfere with the assay outputs resulting in false positives and/or negatives. To decrease such complications and ensure the compound activities are relevant in terms of biological response, the Tox21 10K compound library was screened for auto fluorescence. From the fluorophores used as reporter signals in our screening assays, the auto fluorescence equivalencies of compounds against three fluorophores have been evaluated: Triamterene, Fluorescein and Rose Bengal sodium for blue, green and red fluorescence, respectively. The fluorescence intensities were measured using Excitation/Emission wavelengths at 405/460nm, 485/535nm and 540/590nm for blue, green and red labels, respectively. This assay includes the green fluorescence data.
# Tox21 Assay Protocol Summary: 5 uL of culture medium (MEM containing 10% FBS) per well was dispensed into black wall/clear bottom 1536-well plates using a Multidrop Combi Dispenser (ThermoFisher Scientific, Waltham, MA). After 23 nL compound or DMSO vehicle was transferred into assay plate by a pintool work station (Kalypsys, San Diego, CA), fluorescence intensities in the assay plates were measured by an Envision (PerkinElmer, Shelton, CT) plate reader using three labels for measuring blue, green and red fluorescence at […] 460, 535 and 590nm respectively.
# On the % scale 0 is the no-effect control and ±100 the full control effect.
Structure (SMILES),"fluorescence, % of fluorescein control",Potency
CN(C)c1ccc(CCO)cc1,-0.006%,
O=C(O)c1nc(Cl)c(Cl)c(Cl)c1Cl,-0.06%,
Cc1nn(C)c(Oc2ccccc2)c1/C=N/OCc1ccc(C(=O)OC(C)(C)C)cc1,0.0173%,
O=C(O)c1ccc(S(=O)(=O)O)cc1C(=O)O,0.0019%,
OC(C#CCN1CCCC1)(c1ccccc1)c1ccccc1,0.143% [at 46 µM],
CCCCCCCCCOS(=O)(=O)O,-0.0425%,
COc1ccc(-c2nc3ccc(C4=NNC(=O)CC4C)cc3[nH]2)cc1 (stereo not given),-0.0188% [at 46 µM],
CCOC(=O)COC(=O)c1cc(Oc2ccc(C(F)(F)F)cc2Cl)ccc1[N+](=O)[O-],0.0115%,
O=S(c1cc(Cl)cc(Cl)c1O)c1cc(Cl)cc(Cl)c1O,-0.0727% [at 46 µM],
CC(=O)NO,-0.158% [at 46 µM],
O=[N+]([O-])c1ccc(NCCO)c(OCCO)c1,-0.168%,
CCCCC,,inactive
CCCCCCCC/C=C\CCCCCCCC(=O)OCC,0.0331%,
COc1ccc(C(=O)c2ccc(OC)cc2O)c(O)c1,0.0248%,
COc1cc2nc(N3CCN(C(=O)C4COc5ccccc5O4)CC3)nc(N)c2cc1OC (stereo not given),-0.0061% [at 46 µM],
Nc1cccc(S(=O)(=O)c2cccc(N)c2)c1,0.0337%,
O=C1CCCCCCCCCCCC(=O)OCCO1,-0.0158%,
COc1cc2nc(N(C)CCCNC(=O)C3CCCO3)nc(N)c2cc1OC (stereo not given),-0.0969% [at 18.6 µM],
COc1ccc(C)cc1[N+](=O)[O-],0.0191% [at 95.7 µM],
C#CCN(C)CCCOc1ccc(Cl)cc1Cl,-0.004% [at 46 µM],

Structure (SMILES),"fluorescence, % of fluorescein control",Potency
O=C1[C@H]2CCCC[C@H]2C(=O)N1CCCCN1CCN(c2nsc3ccccc23)CC1,-0.0577% [at 46 µM],
OCCN1CCN(CCCN2c3ccccc3C=Cc3ccccc32)CC1,,inactive
C=C(C)C(=O)OCCO,-0.138% [at 95.7 µM],
Cc1[nH]c(C)c(Cl)c(=O)c1Cl,-0.0037% [at 46 µM],
CC(CC=O)c1ccccc1 (stereo not given),0.039%,
c1ccc(-c2ccccn2)nc1,0.0245%,
O=S(=O)(Oc1ccc(Cl)cc1)c1ccccc1,0.0826%,
c1cc(CCCc2ccncc2)ccn1,0.0545%,
C=C1C(=C/C=C2\CCC[C@]3(C)[C@@H]([C@H](C)/C=C/[C@@H](O)C4CC4)CC[C@@H]23)C[C@@H](O)C[C@@H]1O,0.131% [at 46 µM],
O=C1C(O)=C(O)C(=O)C(O)=C1O,-0.0028% [at 46 µM],
S=C([S-])NCCNC(=S)[S-].[Mn+2],0.0082%,
CC1=CC[C@H](C(C)C)C=C1,0.0276%,
COCC(C)OC(C)=O (stereo not given),0.0599%,
CCCCCCCCCCCC(=O)OC[C@@H](O)[C@H]1OC[C@H](OCCO)[C@H]1OCCO,-0.0692%,
CN(Cc1ccc(C(C)(C)C)cc1)Cc1cccc2ccccc12,,inactive
C[C@@H](c1ncncc1F)C(O)(Cn1cncn1)c1ccc(F)cc1F (stereo not given in full),0.0369% [at 46 µM],
CCC(=O)O[C@]1(C(=O)CCl)[C@@H](C)C[C@H]2[C@@H]3CCC4=CC(=O)C=C[C@]4(C)[C@@]3(F)[C@@H](O)C[C@@]21C,-0.0372% [at 46 µM],
Cc1cccc(C)c1OCC(=O)N[C@@H](Cc1ccccc1)[C@@H](O)C[C@H](Cc1ccccc1)NC(=O)[C@H](C(C)C)N1CCCNC1=O,0.0526% [at 46 µM],
C[N+]1(CC2COC(c3ccccc3)(C3CCCCC3)O2)CCCCC1 (stereo not given),0.0656% [at 46 µM],
CC[N+](C)(CC)CCOC(=O)C(O)(c1ccccc1)C1CCCCC1 (stereo not given),0.0414% [at 46 µM],
